Source: PubChem BioAssay (Tox21)
Inconclusive results are not listed. A call without a number means that no potency is given here. A number with no mark means an inactive call. Activity calls are given as the source filed them. Unless noted, the call rests on the fitted dose curve; in most records, active means well fitted curve in the direction sought with a large enough effect in the repeat runs; inconclusive means weak or mixed curves; inactive means no such curve, though single readings can be large; an effect the other way counts as inactive or inconclusive.

How the values were obtained:
[1] = target: Aryl hydrocarbon receptor (Homo sapiens) (UniProt P35869); assay: qHTS assay to identify small molecule that activate the aryl hydrocarbon receptor (AhR) signaling pathway (AID 743085); settings: HepG2 AhR-luc (HG2L7.5c1), luciferase, 24 h; series mostly up to 70.3 µM; further: nearly all actives have a fitted effect of over 15% in size; further: potency means the concentration at half of the fitted maximal effect;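 on activation: HG2L7.5c1 human HepG2 liver cells with stably integrated DRE-driven firefly reporter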
Method in brief: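 Luminescence read-out: ONE-Glo reagent, 30 min at room temperature, in HG2L7.5c1 HepG2 reporter cells treated 24 h at 37C. Viability was measured beforehand by CellTiter-Fluor fluorescence after 30 min at 37C.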

[2] = target: Peroxisome proliferator-activated receptor gamma (Homo sapiens) (UniProt P37231); assay: qHTS assay to identify small molecule agonists of the peroxisome proliferator-activated receptor gamma (PPARg) signaling pathway (AID 743094; active means well fitted activation curve with a large enough effect in the signal ratio in the repeat runs, not every such curve was filed as active; the % refers to the signal ratio); settings: HEK293H PPARg-UAS-bla, beta-lactamase FRET ratio, 17 h; series mostly up to 57 µM
Method in brief: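 Following 5 h plating at 37C, PPARg-bla HEK293H cells receive compound or DMSO for 17 h; fluorescence intensity is recorded after LiveBLAzer B/G loading for 1 h at room temperature.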

[3] = qHTS assay for small molecule agonists of the antioxidant response element (ARE) signaling pathway (AID 743202; active means well fitted activation curve with a large enough effect in the signal ratio in the repeat runs, not every such curve was filed as active; the % refers to the signal ratio); settings: HepG2 ARE-bla reporter, beta-lactamase FRET, 16 h; series mostly up to 73.3 µM
Method in brief: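 Agonist mode reporter screen: HepG2 cells with ARE-controlled beta-lactamase are incubated with test compounds for 16 h at 37 C, and beta-lactamase activity is measured as fluorescence of cleaved B/G FRET substrate.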

[4] = qHTS assay for small molecule agonists of the antioxidant response element (ARE) signaling pathway - cell viability counter screen (AID 743203; calls by dose curve; further: nearly all actives have a fitted effect of over 55% in size); settings: ARE-bla HepG2 viability, CellTiter-Glo luminescence, 16 h; series mostly up to 73.3 µM
Method in brief: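 Compounds in DMSO were pinned onto ARE-bla HepG2 cells plated 5 hrs earlier at 2,000 cells/well. Sixteen hours later at 37C/5% CO2, CellTiter-Glo was added and luminescence measured after 30 min at room temperature.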

[5] = qHTS assay for small molecule activators of the heat shock response signaling pathway - cell viability counter screen (AID 743209); settings: HSE-bla HeLa viability, CellTiter-Glo luminescence, 5 h; series mostly up to 62.6 µM; further: nearly all actives have a fitted effect of over 50% in size
Method in brief: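 Counter screen for cytotoxicity in HeLa HSE-bla reporter cells. Treatment was 5 h at 37 C; viability was detected by luminescent ATP assay (CellTiter-Glo) in the same wells as the beta-lactamase read.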

[6] = qHTS assay for small molecule activators of the heat shock response signaling pathway (AID 743210; active means well fitted activation curve with a large enough effect in the signal ratio in the repeat runs, with a control signal flat, not every such curve was filed as active; the % refers to the signal ratio;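 further: HeLa cells with beta-lactamase reporter driven by heat shock elements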); settings: HeLa HSE-bla reporter, beta-lactamase ratio, 5 h; series mostly up to 62.6 µM
Method in brief: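 Quantitative high-throughput format using an engineered HeLa line in which heat shock response elements drive beta-lactamase; after 5 h with compound, cells received a B/G FRET substrate and fluorescence was read.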

[7] = qHTS assay to identify small molecule agonists of the peroxisome proliferator-activated receptor delta (PPARd) signaling pathway - cell viability counter screen (AID 743211); settings: PPARd-bla HEK293H viability, CellTiter-Glo luminescence, 17 h; series mostly up to 62.6 µM; further: nearly all actives have a fitted effect of over 55% in size
Method in brief: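 Read-out: CellTiter-Glo luminescence, 30 min RT, measured in the same wells as the beta-lactamase reporter. Cells: GeneBLAzer PPAR delta UAS-bla HEK293H, 3000 cells/well, compound exposure 17 h at 37C.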

[8] = qHTS assay to identify small molecule that activate the aryl hydrocarbon receptor (AhR) signaling pathway - cell viability counter screen (AID 743086); settings: HepG2-AhR-luc viability, CellTiter-Fluor, 24 h; series mostly up to 70.3 µM;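 further: HepG2 liver cells carrying the AhR DRE luciferase reporter; nearly all actives have a fitted effect of over 45% in size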
Method in brief: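 HepG2-AhR-luc (HG2L7.5c1) cells, 4000/well, treated 24 h at 37 C with compound; viability measured as CellTiter-Fluor fluorescence after 30 min in the same wells as the luciferase read.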

[9] = target: Peroxisome proliferator-activated receptor gamma (Homo sapiens) (UniProt P37231); assay: qHTS assay to identify small molecule antagonists of the peroxisome proliferator-activated receptor gamma (PPARg) signaling pathway (AID 743191; calls by dose curve; further: nearly all actives have a fitted effect of over 30% in size); settings: HEK293H PPARg-UAS-bla, beta-lactamase ratio, antagonist, 17 h; series mostly up to 62.6 µM
Method in brief: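 GeneBLAzer PPARg UAS-bla HEK293H cells, 5 h post-plating, exposed to compounds 17 h at 37C. LiveBLAzer B/G FRET substrate added for 1 h at room temperature; beta-lactamase reporter read by fluorescence intensity.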

[10] = qHTS assay to identify small molecule antagonists of the peroxisome proliferator-activated receptor gamma (PPARg) signaling pathway - cell viability counter screen (AID 743194); settings: PPARg-bla HEK293H viability, CellTiter-Glo luminescence, 17 h, co-treated with 50 nM rosiglitazone; series mostly up to 62.6 µM; further: nearly all actives have a fitted effect of over 55% in size
Method in brief: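 Cytotoxicity counter screen in PPARg-bla HEK293H cells, same wells as reporter assay. Compounds plus 50 nM rosiglitazone (final) for 17 h at 37 C, then viability read by CellTiter-Glo luminescence.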

Chain of Peroxisome proliferator-activated receptor gamma (Homo sapiens) (P37231 whole entry, looked up): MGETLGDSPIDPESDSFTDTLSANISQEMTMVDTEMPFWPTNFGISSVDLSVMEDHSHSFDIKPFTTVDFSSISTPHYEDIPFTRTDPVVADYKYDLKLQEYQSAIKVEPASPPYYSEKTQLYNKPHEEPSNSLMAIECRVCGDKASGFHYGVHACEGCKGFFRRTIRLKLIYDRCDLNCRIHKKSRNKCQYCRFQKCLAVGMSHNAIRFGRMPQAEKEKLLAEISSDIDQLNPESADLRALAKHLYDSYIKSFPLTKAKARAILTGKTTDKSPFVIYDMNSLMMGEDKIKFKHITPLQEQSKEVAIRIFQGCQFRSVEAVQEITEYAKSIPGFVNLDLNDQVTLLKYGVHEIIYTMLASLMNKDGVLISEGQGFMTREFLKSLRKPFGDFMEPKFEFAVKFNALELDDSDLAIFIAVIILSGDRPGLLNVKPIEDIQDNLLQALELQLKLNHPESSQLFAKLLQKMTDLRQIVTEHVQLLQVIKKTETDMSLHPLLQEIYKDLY
Chain of Aryl hydrocarbon receptor (Homo sapiens) (P35869 whole entry, looked up): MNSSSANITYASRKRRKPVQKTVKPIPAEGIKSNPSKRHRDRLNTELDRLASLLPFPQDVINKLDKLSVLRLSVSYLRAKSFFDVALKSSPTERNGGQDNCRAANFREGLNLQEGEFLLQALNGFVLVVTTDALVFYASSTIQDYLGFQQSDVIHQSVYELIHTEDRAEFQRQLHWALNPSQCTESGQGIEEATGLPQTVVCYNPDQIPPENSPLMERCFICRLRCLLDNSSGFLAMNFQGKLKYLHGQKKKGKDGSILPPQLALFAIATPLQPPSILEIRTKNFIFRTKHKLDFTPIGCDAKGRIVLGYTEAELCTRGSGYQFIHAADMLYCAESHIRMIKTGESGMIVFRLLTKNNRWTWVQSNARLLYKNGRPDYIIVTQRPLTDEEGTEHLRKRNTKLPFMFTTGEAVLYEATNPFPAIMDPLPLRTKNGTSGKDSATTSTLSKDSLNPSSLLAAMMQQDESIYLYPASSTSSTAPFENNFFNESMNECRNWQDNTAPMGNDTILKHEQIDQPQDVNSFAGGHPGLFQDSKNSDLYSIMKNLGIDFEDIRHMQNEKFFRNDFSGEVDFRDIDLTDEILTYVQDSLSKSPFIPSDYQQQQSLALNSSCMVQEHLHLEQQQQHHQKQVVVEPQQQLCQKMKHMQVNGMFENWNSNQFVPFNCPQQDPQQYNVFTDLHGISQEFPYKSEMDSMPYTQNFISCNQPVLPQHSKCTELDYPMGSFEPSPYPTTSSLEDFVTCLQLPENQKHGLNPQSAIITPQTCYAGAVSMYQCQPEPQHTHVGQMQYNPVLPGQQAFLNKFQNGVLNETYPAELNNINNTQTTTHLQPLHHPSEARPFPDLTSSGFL

CC(C)COC(=O)COc1ccc(Cl)cc1Cl
Potency [1]: inactive | outcome [2]: inactive | Potency [3]: inactive | outcome [4]: inactive | outcome [5]: inactive | outcome [6]: inactive | outcome [7]: inactive

O=C(c1ccc2c(c1)C(=O)OC2=O)c1ccc2c(c1)C(=O)OC2=O
Potency [1]: inactive | Potency [8]: inactive | outcome [2]: inactive | Potency [3]: inactive | outcome [5]: inactive | outcome [6]: inactive | outcome [7]: inactive

CNCc1ccccc1
Potency [8]: inactive | outcome [2]: inactive | Potency [9]: inactive | outcome [10]: inactive | Potency [3]: inactive | outcome [4]: inactive | outcome [6]: inactive | outcome [7]: inactive

CC(=O)OCCCc1ccccc1
Potency [1]: inactive | Potency [8]: inactive | outcome [10]: inactive | outcome [4]: inactive | outcome [5]: inactive | outcome [6]: inactive | outcome [7]: inactive

COc1ccc(NS(=O)(=O)c2ccc(N)cc2)nn1
Potency [1]: inactive | Potency [8]: inactive | outcome [10]: inactive | Potency [3]: inactive | outcome [4]: inactive | outcome [5]: inactive | outcome [6]: inactive | outcome [7]: inactive

O=C(O)Cc1cccc(-c2cc(CCCCCCc3ccc(O[C@H]4O[C@H](CO)[C@@H](O)[C@H](O)[C@@H]4O)c(-c4cccc(CC(=O)O)c4)c3)ccc2O[C@H]2O[C@H](CO)[C@@H](O)[C@H](O)[C@@H]2O)c1
Potency [8]: inactive | outcome [2]: inactive | ratio activity, negative = inhibition [9]: -5.32% [at 0.55 µM] | activation [3]: -7.76% [at 0.756 µM] | viability change, negative = cytotoxic [4]: -4.49% [at 0.756 µM] | activity change, negative = cytotoxicity [5]: -0.941% [at 0.55 µM] | activation [6]: 0.0325% [at 0.55 µM] | activity change, negative = cytotoxicity [7]: 4.03% [at 0.55 µM]

COc1cccc2sc(N)nc12
Potency [1]: 27.5 µM (active) | Potency [8]: inactive | outcome [2]: inactive | Potency [3]: inactive | outcome [4]: inactive | outcome [6]: inactive | outcome [7]: inactive

CC(C)COC(=O)/C=C/c1ccccc1
Potency [1]: inactive | Potency [8]: inactive | outcome [10]: inactive | Potency [3]: inactive | outcome [4]: inactive | outcome [5]: inactive | outcome [6]: inactive | outcome [7]: inactive

NC(=O)NNC(N)=O
Potency [1]: inactive | Potency [8]: inactive | outcome [2]: inactive | outcome [4]: inactive | outcome [5]: inactive | outcome [6]: inactive | outcome [7]: inactive

COC(OC)C(C)c1ccccc1 (stereo unspecified)
Potency [8]: inactive | outcome [2]: inactive | Potency [9]: inactive | outcome [10]: inactive | outcome [4]: inactive | outcome [5]: inactive | outcome [6]: inactive | outcome [7]: inactive

NC(=O)C1(N2CCCCC2)CCN(CCCC(=O)c2ccc(F)cc2)CC1
Potency [8]: inactive | outcome [2]: inactive | Potency [9]: inactive | outcome [10]: inactive | Potency [3]: inactive | outcome [4]: inactive | outcome [5]: inactive | outcome [6]: inactive | outcome [7]: inactive

Nc1ccc(/C=C/c2ccc(N)cc2S(=O)(=O)O)c(S(=O)(=O)O)c1
Potency [1]: inactive | Potency [8]: inactive | activity change, negative = cytotoxicity [10]: -0.597% [at 0.55 µM] | activation [3]: -8.26% [at 0.756 µM] | viability change, negative = cytotoxic [4]: -11% [at 0.756 µM] | activation [6]: 0.7% [at 0.55 µM] | activity change, negative = cytotoxicity [7]: 4.06% [at 0.55 µM]

Nc1cc(Cl)cc(S(=O)(=O)O)c1O
Potency [1]: inactive | Potency [8]: inactive | outcome [2]: inactive | outcome [10]: inactive | outcome [4]: inactive | outcome [7]: inactive

CCC(CO)CO
Potency [1]: inactive | outcome [2]: inactive | Potency [9]: inactive | Potency [3]: inactive | outcome [4]: inactive | outcome [6]: inactive | outcome [7]: inactive

Cc1ccc2c(c1)c1c3n2CCNC3CCC1 (stereo unspecified)
Potency [1]: 10.6 µM (active) | Potency [3]: inactive | outcome [4]: inactive | outcome [5]: inactive | outcome [7]: inactive

O=CO
activation [1]: 0.579% [at 8.47 µM] | viability change, negative = cytotoxic [8]: -0.0332% [at 8.47 µM] | activity change, negative = cytotoxicity [10]: 15.3% [at 5.95 µM] | activation [3]: -2.02% [at 8.36 µM] | viability change, negative = cytotoxic [4]: -3% [at 8.36 µM] | activity change, negative = cytotoxicity [5]: 8.14% [at 5.95 µM] | activation [6]: -1.54% [at 5.95 µM] | activity change, negative = cytotoxicity [7]: 1.94% [at 5.95 µM]

CC(C)c1ccccc1O
Potency [1]: inactive | Potency [8]: inactive | outcome [10]: inactive | Potency [3]: inactive | outcome [4]: inactive | outcome [5]: inactive | outcome [6]: inactive | outcome [7]: inactive

COc1cc2c(Nc3ccc(Br)cc3F)ncnc2cc1OCC1CCN(C)CC1
Potency [1]: inactive | outcome [2]: inactive | Potency [9]: inactive | outcome [10]: inactive | Potency [3]: inactive | outcome [4]: inactive | outcome [5]: inactive | outcome [6]: inactive | outcome [7]: inactive

CC1=NN(c2ccc(S(=O)(=O)O)cc2)C(=O)C1N=Nc1ccccc1 (stereo unspecified)
Potency [1]: 24.3 µM (active) | outcome [2]: inactive | Potency [9]: inactive | outcome [10]: inactive | outcome [4]: inactive | outcome [5]: inactive | outcome [6]: inactive | outcome [7]: inactive

Cc1ccc(S(=O)(=O)NC(=O)NC2CCCCCCC2)cc1
Potency [1]: inactive | Potency [8]: inactive | outcome [10]: inactive | Potency [3]: inactive | outcome [4]: inactive | outcome [5]: inactive | outcome [6]: inactive | outcome [7]: inactive

CNC(=O)C(c1ccccc1)c1ccccc1
Potency [1]: inactive | Potency [8]: inactive | outcome [10]: inactive | Potency [3]: inactive | outcome [4]: inactive | outcome [5]: inactive | outcome [7]: inactive

CC(=O)c1ccc(OCC(=O)N2CCCCC2)cc1
Potency [8]: inactive | outcome [2]: inactive | Potency [9]: inactive | outcome [10]: inactive | Potency [3]: inactive | outcome [5]: inactive | outcome [6]: inactive | outcome [7]: inactive

CN[C@@H]1[C@H](O)[C@H](NC)[C@H]2O[C@@]3(O)C(=O)C[C@@H](C)O[C@H]3O[C@@H]2[C@H]1O
Potency [8]: inactive | outcome [2]: inactive | Potency [9]: inactive | outcome [10]: inactive | Potency [3]: inactive | outcome [5]: inactive | outcome [6]: inactive | outcome [7]: inactive

C[C@@H]1C[C@H]2[C@@H]3C[C@H](F)C4=CC(=O)C=C[C@]4(C)[C@@]3(F)[C@@H](O)C[C@]2(C)[C@@]1(O)C(=O)CO
Potency [1]: inactive | Potency [8]: inactive | outcome [10]: inactive | Potency [3]: inactive | outcome [4]: inactive | outcome [5]: inactive | outcome [6]: inactive | outcome [7]: inactive

O=C(COCCOCCOCC(=O)Nc1c(I)cc(I)c(C(=O)O)c1I)Nc1c(I)cc(I)c(C(=O)O)c1I
Potency [8]: inactive | outcome [2]: inactive | Potency [9]: inactive | outcome [10]: inactive | Potency [3]: inactive | outcome [4]: inactive | outcome [5]: inactive | outcome [7]: inactive

CCC1Nc2cc(Cl)c(S(N)(=O)=O)cc2S(=O)(=O)N1 (stereo unspecified)
Potency [1]: inactive | Potency [8]: inactive | outcome [10]: inactive | Potency [3]: inactive | outcome [4]: inactive

C=CCOc1cc(Cl)ccc1C(=O)NCCN(CC)CC
Potency [1]: inactive | outcome [2]: inactive | outcome [10]: inactive | Potency [3]: inactive | outcome [4]: inactive | outcome [5]: inactive | outcome [6]: inactive | outcome [7]: inactive

O=[Si]=O
Potency [8]: inactive | outcome [2]: inactive | Potency [9]: inactive | outcome [10]: inactive | Potency [3]: inactive | outcome [4]: inactive | outcome [5]: inactive | outcome [6]: inactive | outcome [7]: inactive

CCNC(=O)/C=C/c1cccc(Br)c1
Potency [8]: inactive | outcome [2]: inactive | Potency [9]: inactive | outcome [10]: inactive | Potency [3]: inactive | outcome [5]: inactive | outcome [6]: inactive | outcome [7]: inactive

C1CCN2C[C@@H]3C[C@@H](CN4CCCC[C@@H]34)[C@H]2C1
Potency [1]: inactive | Potency [8]: inactive | outcome [10]: inactive | Potency [3]: inactive | outcome [4]: inactive | outcome [5]: inactive | outcome [7]: inactive
